High-throughput results as filed in PubChem BioAssay.
FGF22 binding – shifts melting point of recombinant human FGF22. actives 1.5% (n = 340,000). AID 651658. activity (Tm shift, normalised), % at 9.99 µM. recombinant FGF22 thermal shift, SYPRO orange fluorescence; percent of sucrose octasulfate shift, DMSO zero;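 active means mean Tm shift, scaled 0 neutral to 100 positive control, at about 1.3% or above, every replicate too, limit read from the data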
Target sequence (Q9HCT0 whole entry, looked up): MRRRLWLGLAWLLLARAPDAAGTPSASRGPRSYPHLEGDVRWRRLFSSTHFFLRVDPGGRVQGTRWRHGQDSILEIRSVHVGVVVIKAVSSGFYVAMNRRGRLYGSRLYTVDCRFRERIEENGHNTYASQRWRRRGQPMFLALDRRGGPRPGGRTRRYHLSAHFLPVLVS
CASP6 VEID inh – caspase-6 (human) enzyme inhibition; P55212; purified caspase-6, Z-VEID-R110 cleavage fluorescence; inhibition, % at 12.5 µM; actives 0.53% (n = 350,000); AID 686996;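 active means mean inhibition across replicates at least about 35%, with every replicate also reaching that limit, limit read from the data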;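 further: 0% = median of neutral control wells and 100% = no fluorescence left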
Target sequence (P55212 24-179 limits assumed): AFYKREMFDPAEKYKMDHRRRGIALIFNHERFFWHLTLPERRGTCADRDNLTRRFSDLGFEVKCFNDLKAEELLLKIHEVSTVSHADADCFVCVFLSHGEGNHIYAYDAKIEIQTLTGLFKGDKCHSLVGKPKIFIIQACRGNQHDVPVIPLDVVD
Target sequence (P55212 194-293 limits assumed): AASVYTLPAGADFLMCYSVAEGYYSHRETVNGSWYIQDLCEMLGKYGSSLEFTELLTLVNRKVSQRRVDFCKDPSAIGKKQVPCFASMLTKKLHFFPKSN
ERAP1 HTS inh – ERAP1 (human) enzyme inhibition; Q9NZ08; recombinant ERAP1, Leu-AMC fluorescence, 60 min; inhibition, % at 10.7 µM; actives 0.15% (n = 340,000);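 active means mean replicate inhibition of at least 30%, or all replicates individually reaching that 30% level; inactive means mean below 30% and not every replicate reaching it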;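 further: 0% = neutral control wells and 100% = L-leucinethiol positive control wells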
SIRT5 block – blocks human SIRT5 desuccinylation of peptide | Purified SirT5, succinyl-peptide AMC, trypsin-coupled fluorescence | inhibition, % at 15 µM | actives 1.1% (n = 330,000) | AID 652115; in the data active means inhibition above about 15%
Active calls of the source: *; . = no result shown. Only some compounds are listed: those with a hit (about 3.1% of all), similar ones and a draw of the others.

SMILES	FGF22 binding	CASP6 VEID inh	ERAP1 HTS inh	SIRT5 block
Cn1c(=O)c2nc3ccccc3nc2n(C)c1=O	43.4*	-2.0	-8.8	-0.8
COc1ccc2c3c([nH]c2c1)[C@H](CO)N(C(=O)Nc1ccc(F)cc1)CC31CN(C(=O)c2ccccn2)C1	-0.1	0.3	0.1	8.0
Cc1ccc(NCCN(C)C)c2c(=O)c3cc(O)ccc3sc12	-0.1	-79.4	63.9*	4.7
CC(C)CC#Cc1ccc2c(c1)O[C@H](CN(C)C(=O)Cc1ccccn1)[C@@H](C)CN([C@H](C)CO)S2(=O)=O	-0.6	2.3	1.8	-6.0
O=C(CN1CCOCC1)N[C@H]1CC[C@@H](CCn2cc(C3CCCC3)nn2)O[C@H]1CO	.	6.4	0.4	-3.9
CC(=O)Nc1ccc(C(=O)OCC(=O)NCc2ccc3c(c2)OCO3)cc1	43.0*	-3.8	3.5	.
C[C@H]1CN([C@@H](C)CO)C(=O)Cc2cc(NS(=O)(=O)c3cn(C)cn3)ccc2O[C@@H]1CN(C)Cc1ccncc1	-0.1	1.2	-9.8	.
COc1ccc(/C=C/C(=O)Nc2ccc(S(=O)(=O)Nc3onc(C)c3C)cc2)cc1OC	0.0	2.7	-1.8	3.9
COc1cccc(CNC(=O)C[C@H]2CC[C@H]3[C@H](COc4ccc(NS(=O)(=O)c5ccccc5F)cc4C(=O)N3C)O2)c1	-0.2	-0.7	1.2	20.2*
C[C@@H]1CN([C@H](C)CO)C(=O)c2cc(NS(=O)(=O)c3cn(C)cn3)ccc2O[C@@H](C)CCCCO[C@H]1CN(C)C(=O)Nc1ccc(F)cc1	-0.1	1.2	0.1	-3.4
CCN1[C@H](C(=O)NCc2ccccc2)[C@@H](CO)[C@@H]2Cn3c(ccc(-c4ccncc4)c3=O)[C@@H]21	0.2	2.9	0.7	19.5*
O=C(CSc1nc2ccsc2c(=O)n1CC1CCC(C(=O)O)CC1)c1ccc(Cl)cc1 (stereo not given)	0.5	42.6*	-0.6	16.1*
Cc1c(C#N)c2ccccc2n1C	0.1	-1.4	2.8	-5.5
COc1ccc(-c2cc(C(=O)N(C)Cc3nc4ccccc4c(=O)[nH]3)c3ccccc3n2)cc1OC	44.4*	5.3	11.4	.
CCOc1[nH]n(-c2ccc(Cl)cc2)c(=O)c1C=NCC(=O)OC	0.0	-2.2	-0.4	0.0
CO[C@H]1CN(C)C(=O)c2cc(NC(=O)NC3CCCCC3)ccc2OC[C@@H](C)N(CCc2ccccc2)C[C@@H]1C	0.0	-1.5	-2.4	2.1
COc1cccc(OCCSc2nc3ccccc3c(=O)[nH]2)c1	43.4*	0.3	-0.5	-4.9
COC(=O)CCc1c(C)c(C(=O)c2cc(F)c(F)c(F)c2F)c2ccccn12	0.3	62.4*	1.2	-16.4
COc1cc2nc3n(c(=O)c2cc1OC)-c1cc2ccccc2cc1C(=O)NC3Cc1ccccc1 (stereo not given)	-0.2	3.6	.	-3.3
CC(=O)N1CCCCN2[C@H](CO)[C@H](c3ccc(-c4cccc(C)c4)cc3)[C@H]2C1	-0.3	-4.1	-1.7	0.7
Cc1ccccc1/C=C/c1cc[n+](C)cc1	0.2	-15.2	31.1*	10.8
CCCNC(=O)N(C)C[C@H]1Oc2cc(C#C[C@H](C)O)ccc2S(=O)(=O)N([C@@H](C)CO)C[C@@H]1C	0.1	-1.3	0.5	18.1*
Cc1[nH]c2ccccc2c1C(=O)CN1C(=O)C(=O)N(Cc2ccco2)C1=O	1.0	-0.8	32.6*	-8.3
COCCNC(=S)N(Cc1cc2cc(C)ccc2n2nnnc12)C1CCCC1	43.1*	3.9	1.2	-3.6
O=C(NNS(=O)(=O)c1ccc(F)cc1)c1cccc(O)c1	-0.1	-1.1	-3.7	17.0*
SMILES	FGF22 binding	CASP6 VEID inh	ERAP1 HTS inh	SIRT5 block
CN1c2ccc(-c3ccccc3)cc2[C@H]2[C@H](CCN2C(=O)c2ccccc2)[C@H]1CO	-0.7	2.9	-7.3	.
CCOc1cc(/C=N/NC(=O)COc2nc(C)cc(COC)c2C#N)ccc1O	-0.2	0.8	-0.3	0.0
O=C(Cc1nnc(NC(=O)Nc2ccc(Cl)cc2)s1)NCc1ccccc1	0.1	4.5	0.9	38.3*
Cc1c(Cl)c(C(F)(F)F)nn1CC(=O)NCc1ccco1	42.9*	3.0	0.5	-5.2
C[C@@H]1CN([C@H](C)CO)C(=O)c2cc(NC(=O)CCCN(C)C)ccc2O[C@@H](C)CCCCO[C@@H]1CN(C)CC1CCCCC1	-0.2	-37.7	0.3	2.0
CNC[C@H]1Oc2ccc(NC(=O)Cc3cn(C)c4ccccc34)cc2C(=O)N([C@H](C)CO)C[C@@H]1C	0.4	-1.9	1.6	6.3
CO[C@@H](CN(C)C(=O)c1ccc2c(c1)OCO2)[C@@H](C)CN([C@@H](C)CO)S(=O)(=O)c1ccccc1	-0.2	2.9	0.3	-1.7
C[C@@H]1CCCCO[C@H](CN(C)C(=O)Nc2cccc3ccccc23)[C@H](C)CN([C@H](C)CO)C(=O)c2cc(N(C)C)ccc2O1	-0.2	-3.7	0.0	-0.1
CCC(=O)N(C)C[C@@H]1Oc2cc(-c3cccc(OC)c3)ccc2S(=O)(=O)N([C@H](C)CO)C[C@H]1C	-0.3	1.2	1.6	1.4
COc1ccc(CNC(=O)C[C@H]2C[C@@H]3c4cc(NS(=O)(=O)c5ccc(F)cc5)ccc4O[C@@H]3[C@H](CO)O2)cc1	0.0	-1.2	3.4	0.0
C/C=C/c1cnc2c(c1)C(=O)N([C@@H](C)CO)C[C@H](C)[C@H](CN(C)S(=O)(=O)c1ccccc1)O2	0.0	1.9	-1.0	-1.0
COCCCNC(=O)CN(CCc1ccccc1)S(=O)(=O)c1ccc(C)cc1	44.0*	2.8	-1.8	-1.6
Cc1cccc(N2CCN(C(=O)COc3ccc4c(C)cc(=O)oc4c3C)CC2)c1C	-0.1	5.0	-6.0	19.2*
O=C(c1cnccn1)N1CC(=O)N2[C@@H](CO)[C@H](c3ccc(-c4ccccc4)cc3)[C@@H]2C1	.	-0.8	2.8	4.9
C[C@@H]1CN([C@@H](C)CO)S(=O)(=O)c2ccc(-c3ccncc3)cc2O[C@H]1CN(C)C(=O)c1cccc(F)c1	-0.2	-1.9	-1.9	-1.8
C[C@H]1CN([C@@H](C)CO)C(=O)CCCn2nncc2CO[C@@H]1CN(C)S(=O)(=O)c1ccc2ccccc2c1	-0.1	-2.9	10.0	-1.6
CCOC(=O)CN1C(=O)S/C(=C\c2ccc(-c3ccc(C(=O)O)c(Cl)c3)o2)C1=O	-0.3	48.9*	6.9	12.4
CC1CCCCC12NC(=O)N(CC(=O)Nc1nccs1)C2=O (stereo not given)	43.1*	4.0	-0.4	.
CCOc1ccccc1N(C)C(=O)c1cn(CC)c(=O)c2cc(OC)c(OC)cc12	0.1	.	8.0	20.2*
CCOc1ccc(CCNC(=O)C2CC(C)=CCC2C(=O)O)cc1OCC (stereo not given)	0.5	35.9*	1.2	0.5
CC(=O)Nc1cccc2cc(S(=O)(=O)O)ccc12	-0.5	43.6*	-2.7	.
C[C@@H]1CN([C@@H](C)CO)C(=O)c2c(c3ccccc3n2C)-c2ccccc2CO[C@H]1CN(C)S(=O)(=O)Cc1ccccc1	-0.7	-1.9	-2.2	2.5
CN(C)c1ccc(O)c2c1CC1CC3[C@@H](N(C)C)C(=O)C(C(N)=O)=C(O)[C@]3(O)C(=O)C1=C2O (stereo not given in full)	0.0	66.0*	4.6	33.9*
COc1ccc([Si](C)(C)[C@H]2[C@H](CCn3cc([C@H](O)c4ccccc4)nn3)O[C@@]3(C(=O)N(Cc4cccc(N5CCOC5=O)c4)c4ccccc43)[C@@H]2C)cc1	0.4	-0.5	1.1	22.6*
